# Bioassay records from PubChem.
# ATXN viability: reduces viability in counter-screen for ATXN expression inhibitors | AID 651635 | S2 cells (HEK-293 line with an ATXN2-luciferase reporter) viability, CellTiter-Fluor protease fluorescence, 24 h | Potency, µM (series often up to 56.7 µM), actives largely listed as cytotoxic | actives 0.49% (n = 400,000); further: nearly all actives have a fitted effect of over 40% in size
# IL1B secr inh: blocks inflammasome-driven IL-1 beta release; THP-1 LPS/ATP IL-1B secretion, AlphaLISA, 16 h; active compounds read low; activity change, % at 57.5 µM; actives 4.7% (n = 360,000); in the data active means activity change below about -50%; inconclusive means mostly about -30% to -49%
#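 Secreted IL-1B measured by AlphaLISA bead assay after 16 h compound exposure of THP-1 cells; compounds (final up to 57.5 uM) added 1 h before LPS (250 ng/mL) and ATP (1.25 mM) stimulation; lower signal means less secretion.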
# D3 ag: activates the human D3 dopamine receptor; actives 0.58% (n = 410,000); AID 652048; P35462; max activation, %; D3R DiscoveRx beta-arrestin cells, luminescence, 90 min; in the data active means max activation above about 30%
# Target sequence (P35462 whole entry, looked up): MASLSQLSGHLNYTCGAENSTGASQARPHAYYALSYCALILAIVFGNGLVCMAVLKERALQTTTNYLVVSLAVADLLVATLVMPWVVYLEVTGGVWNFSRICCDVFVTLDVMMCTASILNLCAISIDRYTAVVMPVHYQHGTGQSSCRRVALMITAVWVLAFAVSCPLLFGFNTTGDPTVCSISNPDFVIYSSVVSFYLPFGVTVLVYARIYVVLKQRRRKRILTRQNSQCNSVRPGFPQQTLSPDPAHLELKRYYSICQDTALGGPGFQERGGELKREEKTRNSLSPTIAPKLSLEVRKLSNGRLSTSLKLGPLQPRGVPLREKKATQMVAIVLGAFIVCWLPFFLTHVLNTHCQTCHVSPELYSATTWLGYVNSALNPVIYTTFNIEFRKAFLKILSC
#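 Agonist-mode cell screen: cells plated at 1500/well and incubated overnight at 37 °C, then exposed to library compounds for 90 min at 37 °C. Detection reagent was added for 30–60 min at room temperature, and luminescence was read.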
# ATXN2 expr inh: ATXN2 expression inhibition; HEK-293 ATXN2-luciferase reporter, luminescence, 24 h; Potency, µM (doses to about 57 µM), hits mostly inhibitors; actives 0.72% (n = 360,000); AID 1745845; further: nearly all actives have a fitted effect of over 55% in size
#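 qHTS (up to 57 uM final) was run with 24 h compound exposure of reporter cells at 37 °C. Each well was multiplexed: SteadyGlo luminescence measured ATXN2-luciferase expression after a fluorogenic Gly-Phe-AFC viability readout (25 uM final).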
# D3 antag: antagonists of human D3 dopamine receptor; P35462; D3R cells, DiscoveRx beta-arrestin luminescence, antagonist mode; active compounds read low; max response, negative = inhibition, %; actives 2.5% (n = 360,000); AID 652054; in the data active means max response below about -50%; inconclusive means no clear call, values can overlap the other calls
#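 Cells expressing the human receptor were seeded at 1500 cells/well, incubated overnight at 37 degrees C in 5% CO2, then exposed to library compounds with dopamine controls for 90 minutes at 37 degrees C before luminescent detection.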
# Integrin act MD: activators of alpha7 integrin expression for muscular dystrophy; alpha7betagal myoblasts, beta-gal FDG fluorescence, 48 h; Potency, µM (highest dose often 38.3 µM), usual class: activators; actives 0.064% (n = 350,000); further: nearly all actives have a fitted effect of over 60% in size
#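 Alpha7betagal+/- myoblasts (passage 13) were plated 16-24 hr, then exposed to compounds (1:260 dilution of DMSO stock) for 48 hours at 37C. After MPER lysis, β-galactosidase reporter activity was read as FDG fluorescence (ex 480/em 540) after 30 minutes.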
# Numbers stand for hits; n = inactive; u = inconclusive; x = not tested or not shown; [ ] = another dose, or the depositor's remark. Most compounds without a hit are left out; they make up all but 7% or so of the library. Unless noted, the call rests on the fitted dose curve; in most records, active means well fitted curve in the direction sought with a large enough effect; inconclusive means small, poorly fitted or top-dose-only effect, or another doubt; inactive means no such curve, though single readings can be large; an effect the other way counts as inactive or inconclusive.
SMILES,ATXN viability,IL1B secr inh,D3 ag,ATXN2 expr inh,D3 antag,Integrin act MD
CCOc1ccc(S(=O)(=O)N2CCOCC2)cc1NC(=O)C1CSC2(C)CCC(=O)N12 (stereo not drawn),n,n,n,n,n,n
CCOC(=O)c1cc(CC)sc1NC(=O)c1ccc(N2C(=O)CCC2=O)cc1,n,n,50.5,n,n,n
CC(=O)NC/C(C)=N\Nc1ccc([N+](=O)[O-])cc1,u,n,n,u,n,n
O=C(NCc1ccc2c(c1)OCO2)c1nc(S(=O)(=O)Cc2ccccc2)ncc1Cl,u,-104.1,n,u,-65.8,n
O=C(O)c1cc(-c2ccc(/C=N/Nc3ccc([N+](=O)[O-])cn3)o2)ccc1Cl,n,n,n,n,-74.8,n
O=C(CCN1C(=O)c2ccccc2S1(=O)=O)Nc1ccccc1F,n,-60,n,n,n,n
O=c1c2ccccc2nc(/C=C/c2cc(Br)ccc2O)n1CCCO,x,-101,n,n,n,n
O=[N+]([O-])c1ccc(Cl)cc1Sc1cccc2cccnc12,n,n,n,n,n,n
COC(=O)Cc1c(C)nc2nc(-c3ccccc3)[nH]n2c1=O,n,n,n,n,n,n
O=C(Nc1ccc(CN2CCOCC2)cc1)c1ccc(Br)cc1,n,n,n,n,n,n
CCc1ccc(/C=C2\SC(=S)N(CCCC(=O)Nc3ccccn3)C2=O)cc1,u,n,n,4.5µM,n,n
CC(=O)N1c2ccccc2C(=O)C1N(C)c1ccc(C)cc1 (stereo not drawn),n,n,n,n,n,n
COc1ccc2[nH]c3c(C)c4ccncc4c(C)c3c2c1,u,-100,n,2µM,n,n
Cc1ccc(C(=O)Nc2ccon2)cc1S(=O)(=O)N1CCCCCC1,n,n,n,n,n,n
CCN(C(=O)c1cc(OC)c(OC)c(OC)c1)C1CCCCC1,n,n,n,x,n,n
Cc1ccc(NC(=S)N/N=C/c2ccc([N+](=O)[O-])s2)cc1,x,-73,n,u,u,n
CC(/C=N/Nc1nnc(C)c(=O)[nH]1)=C\c1ccccc1,n,n,n,n,n,n
CCOC(=O)C[n+]1ccc2c([nH]c3ccccc32)c1C,x,n,n,n,n,n
COC(=O)c1cnn(-c2cc(Oc3cccc(C)c3)ncn2)c1N,u,n,n,n,n,n
Cc1c(NC(=O)COC(=O)c2cc3c4ccccc4n(C)c3s2)c(=O)n(-c2ccccc2)n1C,n,-55,n,n,n,n
COc1ccc(N2CCN(c3csc4ccccc4c3=O)CC2)cc1,n,x,n,n,x,x
O=C(Nc1cccc(S(=O)(=O)NCc2ccco2)c1)c1cc(-c2ccccc2)nc2ccccc12,n,-88,n,n[11.3 µM],n,n
CC(=O)[C@@]1(O)C(C)CC2C3C=C(C)C4=Cc5c(cnn5-c5ccccc5)C[C@]4(C)C3C(O)C[C@@]21C (stereo partly drawn),u,-90.6,n,u,n,n
CCn1c(N2CCN(S(=O)(=O)c3ccc(OC)cc3)CC2)nc2ccccc21,n,-65.7,36.2,n,n,n
CCn1cc(Br)c(C(=O)Nc2ccccc2C(=O)OC)n1,n,n,n,n,n,u
SMILES,ATXN viability,IL1B secr inh,D3 ag,ATXN2 expr inh,D3 antag,Integrin act MD
COc1ccc(/C=N/NC(=S)Nc2ccccc2)cc1COc1cccc(C)c1C,n,n,n,n,n,n
O=C(Nc1ccc(O)cc1)c1cccc(Oc2ccc([N+](=O)[O-])cc2)c1,n,-68,n,n,n,u
Cc1c(C2(O)CCCCC2)[nH]c2cnccc12,n,n,n,n,n,n
Cc1ccc([N+](=O)[O-])cc1Nc1nc(N2CCOCC2)nc(N2CCOCC2)n1,n,n,n,n,u,n
c1cc2c(cc1Cn1cnnn1)OCO2,n,n,n,n,-57,n
O=C(c1ccc(S(=O)(=O)c2ccccc2Cl)c([N+](=O)[O-])c1)N1CCN(Cc2ccccc2)CC1,n,-110,n,n,n,n
Cc1ccc(S(=O)(=O)N(C)C)cc1NC(=O)COc1ccc(-c2nnco2)cc1,n,n,n,n,n,n
COc1ccccc1N(C)S(=O)(=O)c1ccc(C(=O)N(C)Cc2cccc(OC)c2OC)cc1,n,n,n,x,n,n
CN=c1scc(-c2ccco2)n1/N=C/c1ccc(O)c(O)c1,n,n,51,n,n,n
COc1ccc(N2CCN(S(=O)(=O)c3ccc4c(c3)CCCC4)CC2)c([N+](=O)[O-])c1,n,-61.8,n,n,n,n
CCCCNC(=O)CN1CCN(Cc2ccc3cc(OC)ccc3c2)CC1,n,n,n,x,n,n
C/C(=N\NS(=O)(=O)c1ccc(Br)cc1)c1ccncc1,n,-77.6,n,n,n,n
CNc1oc(Cc2ccccc2)nc1S(=O)(=O)c1ccccc1,u,n,n,n,-89,n
CC(C)C(=O)NC(c1ccccc1)c1cc([N+](=O)[O-])c2cccnc2c1O (stereo not drawn),n,n,n,u,-76.7,n
COc1ncnc2c1sc1nc(-c3ccccc3)c3c(c12)CCCC3,n,n,37.4,n,n,n
Clc1ccc(NCc2cccnc2)c(Cl)c1,n,-59,n,n,n,n
CCOCCCn1c(C)nc2c(c1=O)c1nc3ccccc3nc1n2CCC1=CCCCC1,u,-73,n,n,n,n
CCOc1ccc(-c2nnc(SCC(=O)NC3CCCCC3)nc2-c2ccc(OCC)cc2)cc1,x,x,n,x,x,x
COc1ccccc1CNC(=O)COC(=O)c1ccc(Cl)nc1,n,n,n,n,n,n
O=C(Nc1cc(Cl)cc(Cl)c1)N[C@@H]1CC[C@@H](CCNS(=O)(=O)c2cccc(F)c2)O[C@@H]1CO,x,n,n,x,n,x
O=C(CNC(=O)c1ccc(F)cc1)N/N=C/c1cc(Br)ccc1OC(=O)/C=C/c1ccco1,u,n,n,8.9µM,n,n
Cc1ccccc1Oc1ccc2c(c1)[C@@H]1C[C@H]3[C@@H](C(=O)N1CC2)[C@H](C)ON3C,n,n,30.9,n,n,n
COc1ccc(N(C)C(=S)Nc2ccc3nc(C)c(C)nc3c2)cc1,n,n,n,n,n,n
C/C(=N\NC(=O)c1nn(C)cc1Br)c1cccc(NC(=O)C2CCCC2)c1,n,n,n,n,n,u
COc1ccc(Cl)cc1/C=C/c1ccc2cccc(O)c2n1,n,n,n,n,-84,n
C#CC[N+](CC)(CC)CC#Cc1cccc(Cl)c1,n,n,n,n,n,n
COC(=O)c1sc2ccccc2c1NC(=O)c1ccc(S(=O)(=O)N2CCCCC2)cc1,n,n,38,n,n,n
CCCCCCCCN1C(=O)[C@H](CC(=O)NCc2ccc(OC)c(OC)c2)C[C@@]2(C(=O)OC)CC(C)(C)CC=C12,x,-78,n,x,n,x
